# Most compounds without a hit are left out; they make up all but 8% or so of the library.
# FMDV inh – blocks foot and mouth disease virus; FMDV antiviral cell-based qHTS; Potency, µM (highest dose often 57.9 µM), without a hit: at the highest dose activity change, negative = inhibition, usual class: inhibitors; actives 1.2% (n = 410,000); AID 1159524; calls by dose curve; tested in HEK293T cells; note: read-out not given here; potency is the fitted concentration of half-maximal effect; % is set by controls: 0 for no effect and ±100 for the full control effect; nearly all actives have a fitted effect of over 45% in size
# HCMV inh – blocks human cytomegalovirus replication; AID 1259415; actives 4.5% (n = 410,000); activity change, negative = inhibition, % at 57.5 µM; HFF cells, HCMV-luciferase reporter, 72 h; active compounds read low; in the data active = activity change below about -60%; inconclusive = no clear call, values can overlap the other calls; inactive = above about -39%; note: % is set by controls: 0 for no effect and ±100 for the full control effect
#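 Screen run at 2 compound doses on HFFs infected with reporter HCMV, MOI 1 PFU/cell. Luciferase activity from cell lysates at 72 h post infection gave inhibition relative to buffer-only and Salinomycin wells.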
# HCV inhibitor – inhibitors of hepatitis C virus infection. Huh7.5.1 HCVcc-Cre infection, luciferase reporter, 44 h. Potency, µM (doses to about 41.8 µM), for inactives: top-dose activity change, negative = inhibition, actives largely listed as inhibitors. actives 3.4% (n = 340,000); active = well fitted inhibition curve with a large enough effect; inconclusive = small, poorly fitted or top-dose-only effect, or another doubt; inactive = no such curve, though single readings can be large or run the other way; note: potency is the fitted concentration of half-maximal effect; % is set by controls: 0 for no effect and ±100 for the full control effect
#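 HCVcc-Cre virus at an moi near 0.5 was added right after compound to cells cultured 4 h from seeding (1,000 cells/well). Luciferase activity was determined 44 h later, 15 min after substrate addition at RT.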
# Lassa entry inh – Lassa virus entry inhibition. Lassa virus pseudotype entry inhibition, cell reporter. AID 540256. Potency, µM (titrated, usually from 37.9 µM), inactives show at the highest dose activity change, negative = inhibition, usual class: inhibitors. actives 1.2% (n = 300,000); calls by dose curve; tested in HEK293 cells; note: potency is the fitted concentration of half-maximal effect; % is set by controls: 0 for no effect and ±100 for the full control effect; nearly all actives have a fitted effect of over 50% in size
# MARV entry inh – inhibitors of Marburg virus binding or cell entry; Marburg virus pseudotyped entry inhibition, cell reporter; Potency, µM (top dose mostly 37.8 µM), inactives show at the highest dose activity change, negative = inhibition, hits mostly inhibitors; actives 1.8% (n = 300,000); calls by dose curve; tested in HEK293 cells; note: potency is the fitted concentration of half-maximal effect; % is set by controls: 0 for no effect and ±100 for the full control effect
# SARS PLpro yeast – inhibitors of SARS-CoV papain-like protease in yeast | S. cerevisiae expressing SARS-CoV PLpro, growth rescue | Potency, µM (titrated, usually from 32.9 µM), for the others: at the top dose activity, positive = growth rescue, usual class: activators | actives 0.19% (n = 330,000) | AID 485353; calls by dose curve; note: potency is the fitted concentration of half-maximal effect; 0% is about no effect; nearly all actives have a fitted effect of over 55% in size
# The depositor's hits bear a star; ? = inconclusive; . = no result given; [ ] = remark or other dose.
SMILES,FMDV inh,HCMV inh,HCV inhibitor,Lassa entry inh,MARV entry inh,SARS PLpro yeast
Cc1nn(Cc2ccccc2)c(C)c1NC(=O)CSc1nc2sc3c(c2c(=O)n1C)CCC3,?,.,22.4µM*,5.6%,6.5%,.
COc1cc(NC(=O)C2=CC(c3ccc(F)cc3)=NS(=O)(=O)N2C)cc(OC)c1OC,-27.7%,-13.4,.,21.7%[46.1 µM],-3.1%[46.1 µM],.
CCOC(=O)c1ccc(N2C(=O)c3n[nH]c(-c4ccco4)c3C2c2cccc(O)c2)cc1 (stereo unspecified),25.1µM*,14.1,.,?,?,.
COc1ccc(CN2CCCC(c3nc(-c4ccncc4)ncc3-c3ccccc3)C2)c(OC)c1OC (stereo unspecified),-4.3%,.,.,.,.,.
Cc1cc(C)cc(N(C)S(=O)(=O)c2nnc(NC(=O)COc3ccc(C)c(C)c3)s2)c1,-16.4%,25.0,.,?,.,.
CCN1C(=O)/C(=C/c2ccc(N3CCCC3)cc2)NC1=S,-24.5%,-64.6*,?,-11.8%,?,-11.3%
CCc1noc(C)c1C(=O)OCC(=O)Nc1nc(-c2ccc(F)c(F)c2)cs1,14.1µM*,14.2,?,?,?,3.8%
COc1ccc([C@@H]2[C@@H](C(=O)N3CCCC3)CC(=O)N2C(=O)c2ccccc2)cc1,.,-16.7,.,.,.,.
CCOC(=O)/C(=C\c1cccnc1)C(=O)c1cc(C(C)=O)c(Nc2ccccc2)s1,3.98µM*,.,?,?,?,-50.9%
COc1ccc(/C=N/Nc2nc(Nc3ccccc3)nc(N3CCCC3)n2)cc1[N+](=O)[O-],-16.8%,?,?,1.9%[46.1 µM],?,3.3%
COc1cccc(-c2sc3ccc(OC)cc3c2-c2ccc(OC)cc2F)c1,30.2%,1.0,-6.6%,.,.,-5.7%
CCC(=O)NC(c1ccco1)c1cc(Br)c2cccnc2c1O (stereo unspecified),-25.0%,?,.,.,.,2.2%
CCSc1nc(O)c([C@H]2OC(=O)c3c2ccc(OC)c3OC)c(=O)n1-c1ccccc1,.,.,.,.,-0.1%,.
CCC(C)Nc1nc(N)c([N+](=O)[O-])c(NCc2ccccc2)n1 (stereo unspecified),?,-26.3,11.2µM*,.,.,-1.4%
O=C(Nc1ccc(Br)c2ccccc12)c1ccc2ccccc2c1O,?,-100.1*,?,.,.,-12.3%
CC1=CC(=Nc2c(C)n(C)n(-c3ccccc3)c2=O)C=C(C)C1=O,?,-74.6*,31.7%,?,?,4.6%
CCOC(=O)c1nc(Nc2ccc(N3CCOCC3)cc2)c2ccccc2n1,-13.6%,-34.1,-21.0%,8.1%,?,-0.3%
CC(C)NC(=O)Cn1cc(C(=O)c2ccccc2)c2ccccc21,2.1%,96.0,-6.5%,.,.,-1.2%
COc1ccc(C(=O)NNC(=O)C(=O)N2CCCCC2)cc1OC,10.1%,0.2,-6.0%,-2.2%,6.0%,6.8%
CCC1(c2ccccc2)CN(C)C1=O (stereo unspecified),-21.9%,-79.4*,.,.,.,.
COc1ccc(CNCC(O)(c2ccccc2)c2ccc(F)cc2)cc1 (stereo unspecified),-4.3%,?,7.9%,14.4%[46.1 µM],11.2µM*,-1.0%
CC12CCC3c4ccc(OC(=O)N(CCCl)CCCl)cc4CCC3C1CCC2O (stereo unspecified),-29.7%,8.8,?,5.62µM*,?,.
COc1cccc(C(=O)N(Cc2cc3ccc(C)cc3nc2N(C)C)C2CC2)c1OC,-10.9%,.,.,.,.,.
COc1ccc(-n2c(=O)c3ccccc3n(Cc3ccccc3C)c2=O)c(OC)c1,-17.5%,?,.,-8.1%[46.1 µM],-1.2%[46.1 µM],.
CCNC1CCC(Nc2ccnc3cc(Cl)ccc23)CC1 (stereo unspecified),-22.0%,5.0,12.6µM*,?,?,.
SMILES,FMDV inh,HCMV inh,HCV inhibitor,Lassa entry inh,MARV entry inh,SARS PLpro yeast
CC(C)NC(=O)c1cn([C@H]2CC[C@@H](NC(=O)/C=C/c3cccs3)CC2)nn1,0.0%,.,.,.,.,.
COc1ccc(-c2coc3c(C(=O)NCc4ccc(OC)c(OC)c4)cccc23)c(C)c1,?,-74.7*,.,.,.,.
COc1cc(CN2CCC(N3CCC(C(=O)N4CCCC4)CC3)CC2)cc2c1OCO2,-9.2%,45.5,10µM*,-14.0%[46.1 µM],?,0.4%
COc1ccccc1CNC(=O)Cn1c(=O)oc2cc(S(=O)(=O)NCc3ccccc3)ccc21,-4.2%,?,.,?,.,.
CC1CCN(S(=O)(=O)c2cccc(C(=O)N(Cc3ccccc3)c3ccccn3)c2)CC1,8.1%,-65.6*,-13.4%,?,?,1.9%
Cc1ccc(Cl)cc1N(C)C(=O)c1noc2c1CCCCC2,-4.8%,-64.3*,.,19.3%[46.1 µM],.,.
Cc1ccc(CSc2ccc3nnc(-c4ccccn4)n3n2)cc1,?,0.0,10.4%,-17.6%,-9.2%,14.3%
COc1ccc(-c2ccc3[nH]c4c(c3c2)CCN2C(=O)[C@@H]([C@H](C)O)[C@@H](N(C)C(=O)Nc3cc(Cl)cc(Cl)c3)C[C@@H]42)cc1,0.0%,11.6,.,.,.,.
CCCCCCN1C[C@@H](n2cc(COC(=O)c3ccccc3)nn2)[C@H](O)C[C@@H]1c1ccccc1,-22.3%,-103.4*,.,.,.,.
N[C@@H]1CCN(O)C1=O,-6.5%,.,.,.,1.1%,.
NCCOB(c1ccccc1)c1ccccc1,30.4%,.,.,.,.,.
CCc1ccc(NC(=O)NNC(=O)c2cc3ccccc3cc2O)cc1,17.1%,0.1,3.3%,.,.,-6.0%
CCc1c(C)nc2ccc(Br)cc2c1SCCC#N,?,-83.5*,?,?,?,-16.9%
CC1(c2nnnn2-c2ccc3c(c2)OCCO3)CCC(=O)N1CCc1ccccc1F (stereo unspecified),-3.3%,-16.3,.,.,.,.
CC(C)N1CCC(=NNc2ccc(S(=O)(=O)N3CCOCC3)cc2[N+](=O)[O-])CC1,-6.5%,?,3.1%,-3.9%,8.6%,-18.2%
CCOC(=O)c1cc(S(=O)(=O)NCc2ccc(Cl)cc2)[nH]n1,0.4%,-16.0,.,3.6%[46.1 µM],.,.
Nc1cc(-c2ccc(Br)cc2)nn1Cc1ccccc1,-11.1%,-76.8*,1.26µM*,?,-23.5%[46.1 µM],-1.3%
Nc1nc2n[nH]nc2c(=O)[nH]1,-6.4%,-95.8*,?,.,.,.
COC(=O)c1ccccc1-c1cc(C)cc2c1OC(CNC(=O)c1cnc(C)cn1)C2 (stereo unspecified),15.3%,.,.,.,.,.
CCCC(C)C(=O)Nc1ccc(Cl)cc1Cl (stereo unspecified),2.8%,-77.8*,-21.8%,-0.5%,-0.3%,-1.8%
COc1ccc(-n2cc(CN3CCC(OC)CC3)c(-c3cccc(F)c3)n2)cc1,-24.2%,7.0,2.6%,-16.4%[46.1 µM],?,-1.7%
CN=C1CC(SC)=C1c1ccc(C)cc1,31.6µM*,-19.1,11.5%,?,-23.1%,-27.3%
O=C(NCCCN1CCN(c2cccc(Cl)c2)CC1)c1sc2ncccc2c1-n1cccc1,?,47.8,.,-12.4%[46.1 µM],.,.
CCNC(=O)c1ccccc1NC(=O)c1cccc(S(=O)(=O)N2CCC(C)CC2)c1,?,?,10µM*,-16.4%,?,-5.2%
CCCNC(=O)C1(C)CCCN(C(=O)c2ccc(F)c(Cl)c2)C1 (stereo unspecified),-7.3%,17.3,.,.,.,.
